Records with an inconclusive call do not appear. The source holds several records for some structures; these can differ, active in one and inactive in another. Calls of active or inactive are those of the source. The call rests on the fitted dose curve.
On the % scale 0 is the no-effect control and ±100 the full control effect; potency means the concentration at half of the fitted maximal effect.

This experiment is described as follows: p53 small molecule agonists, cell-based qHTS assay with rat liver microsomes: qHTS cell viability counter screen (AID 1963580). Further: nearly all actives have a fitted effect of over 45% in size. Particulars: p53RE-bla HCT-116 + rat microsomes, ATP viability, 16 h; series mostly up to 66 µM; activity change, negative = cytotoxicity: at the top concentration. The text has this:
National Center for Advancing Translational Sciences [NCATS]
Division of Preclinical Innovation [DPI]
U.S. Environmental Protection Agency [EPA]
National Institutes of Environmental Health Sciences [NIEHS]
National Toxicology Program [NTP]
U.S. Food and Drug Administration [FDA]
p53, a tumor suppressor protein, is activated following cellular insult, including DNA damage and other cellular stresses. The activation of p53 regulates cell fate by inducing DNA repair, cell cycle arrest, apoptosis, or cellular senescence. The activation of p53, therefore, is a good indicator of DNA damage and other cellular stresses. The CellSensor p53RE-bla HCT-116 cell line contains a stably integrated beta-lactamase reporter gene under control of the p53 response elements. The activation of the reporter gene under culture conditions can be detected by fluorescence intensity. This cell line was used to screen the Tox21 10K compound library in the condition of presence of rat liver microsomes and to identify agonists that activate the p53 signaling pathway after in vitro metabolic activation (Ooka et al., Archive of Toxicology 96:1975-1987, 2022). The cytotoxicity of the Tox21 compound library against the p53 RE-bla HCT-116 cell line was tested in parallel by measuring the intra cellular ATP content in the same wells.
Tox21 Assay Protocol Summary:
The p53RE-bla cells were dispensed at 4,000cells/3ul/well in 1536-well black-clear bottom plates. After the assay plates were incubated at 37 C, 5% CO2 incubator for 5 hours, 23 nL of compounds dissolved in DMSO, positive controls or DMSO only was transferred to the assay plate. Following compound addition, 3 uL of rat liver microsomes (Molecular Toxicology, Boone, NC) at final concentration of 0.5 mg/mL and 1uL of B-Nicotinamide adenine dinucleotide 2'-phosphate (NADPH) at final concentration of 0.5 mg/mL were transferred to the assay plate. The plates were incubated at 37 C for 16 hours. 1 uL of LiveBLAzer detection mixture was added to each well and the plates were incubated at room temperature in the dark for 2 h. Fluorescence intensity at 460 and 530 nm emission and 405 nm excitation were measured by an Envision plate reader. For cell viability readout that measures cytotoxicity, 4 ul/well of CellTiter-Glo reagent was added into the assay plates using a Flying Reagent Dispenser. After 30 min incubation at room temperature, the luminescence intensity in the plates was measured using a ViewLux plate reader.
For the compound `Cc1ccc(C(C)C)cc1O`, the “activity change, negative = cytotoxicity” value is 15.7% (inactive). The same measure, in the same setting: with `CC(=O)C1(C)CC2=C(CCCC2(C)C)CC1C` (stereo not given) the figure was -0.731% (inactive); with `CC(C)CCCCOC(=O)c1ccccc1C(=O)OCCCCC(C)C`, 2.99% (inactive); with `CCc1cccc(CC)c1NC(=O)C(=O)O`, 3.78% (inactive). Still for that read-out and setting: with `Cc1ccc(C)cc1` the figure was -1.05% (inactive); with `Nc1cc(C(Cl)=C(Cl)Cl)c(S(N)(=O)=O)cc1S(N)(=O)=O`, -2.73% [at 30.3 µM] (inactive); with `C[C@@H](O)[C@H]1C(=O)N2C(C(=O)O)=C([C@H]3CCCO3)S[C@H]12`, -0.394% [at 30.3 µM] (inactive).

With `CCCCCC1CCC(=O)O1` (stereo not given), the “activity change, negative = cytotoxicity” value is 4.74% (inactive).

In the case of `NNc1nncc2ccccc12`, the activity change, negative = cytotoxicity was 0.405% [at 13.5 µM] (inactive). Turning to `C=CC(=O)OCCCCCCCC`, the “activity change, negative = cytotoxicity” value is 1.52% (inactive). With `CCCN[C@H]1CCc2nc(N)sc2C1`, the Potency result was “inactive”. Turning to `O=C(O)/C=C/c1ccc(Cn2ccnc2)cc1`, the “activity change, negative = cytotoxicity” value was 3.77% [at 30.3 µM] (inactive). On the same count and under the same terms, with `CC(C)(C)OCC1CO1` (stereo not given) the figure was -3.82% (inactive); with `CCCCCCCC/C=C\CCCCCCCC(=O)OCCCC`, 7.39% [at 13.5 µM] (inactive). Still for that read-out and setting: with `CC(=C(CCOC(=O)C(C)C)SSC(CCOC(=O)C(C)C)=C(C)N(C=O)Cc1cnc(C)nc1N)N(C=O)Cc1cnc(C)nc1N` the figure was -0.0679% [at 30.3 µM] (inactive); with `C1CCCC1`, 7.42% (inactive); with `O=P(O)(OCc1ccccc1)OCc1ccccc1`, 1.38% (inactive). Same read-out and setting: with `[O]=[Zr]` the figure was 3.53% (inactive).

On to `CSc1ccc2c(c1)N(CCC1CCCCN1C)c1ccccc1S2` (stereo not given), for which the Potency was 40.6 µM (active) and inactive. Take `Cc1cc(C)c(C(=O)O)c(C)c1`: the “activity change, negative = cytotoxicity” value was 3.79% (inactive). On the same count and under the same terms, with `CC[C@H](C)[C@@H](C(=O)O)n1sc2ccccc2c1=O` the figure was 1.43% (inactive). With `C=C(C)C(=O)OCCOCCOCCOC(=O)C(=C)C`, the Potency entry was “inactive”. `CCc1occc(=O)c1O`: the “activity change, negative = cytotoxicity” value is 3.17% (inactive). `CNc1ccccc1`: the “activity change, negative = cytotoxicity” value is 3.5% (inactive). The same measure, in the same setting: with `CCOCCOCCOCC` the figure was -4.14% (inactive). The same measure, in the same setting: with `O=C(O[C@@H]1Cc2c(O)cc(O)cc2O[C@@H]1c1cc(O)c(O)c(O)c1)c1cc(O)c(O)c(O)c1` the figure was 1.23% (inactive); with `COCCCC/C(=N\OCCN)c1ccc(C(F)(F)F)cc1`, -1.11% [at 30.3 µM] (inactive). As to `CC(=O)c1ccccc1N`, the “activity change, negative = cytotoxicity” value is -0.977% (inactive).

On to `Nc1ncnc2c1ncn2[C@@H]1O[C@H](COP(=O)(O)O)[C@@H](O)[C@H]1O`, for which the “activity change, negative = cytotoxicity” value is 6.17% [at 30.3 µM] (inactive). Still for that read-out and setting: with `C=C(C)[C@@H]1CCC2=CCC[C@@H](C)[C@]2(C)C1` the figure was 14.6% (inactive); with `COC(=O)c1cc(Cl)ccc1NS(=O)(=O)C(F)(F)F`, -8.57% [at 30.3 µM] (inactive).

For `Cc1c(N)cccc1C(F)(F)F`, the “activity change, negative = cytotoxicity” value was -2.81% [at 30.3 µM] (inactive).

As for `O=[N+]([O-])c1ccccc1Nc1ccccc1`, the “activity change, negative = cytotoxicity” value is 0.0626% (inactive). Still for that read-out and setting: with `C=C(C)[C@@H]1CC[C@@H](C)C[C@@H]1O` the figure was 4.43% (inactive); with `COCCOCCOCCOCCOCCO`, 21.1% (inactive); with `CCC(C)(O)CCC=C(C)C` (stereo not given), -3.54% (inactive). Same read-out and setting: with `COc1nc(N)nc2nc[nH]c12` the figure was -4.57% (inactive). `CN1CCOCC1`: the Potency entry is “inactive”.

Turning to `Nc1nccs1`, the “activity change, negative = cytotoxicity” value was 5.92% (inactive). On the same count and under the same terms, with `CCCCOCCCC` the figure was 1.13% (inactive).

For the origin of these results see PubChem BioAssay (Tox21).
